The results in this text go back to PubChem BioAssay (Tox21).

Assay [1] is described as follows: qHTS assay to identify small molecule antagonists of the estrogen related receptor (ERR) signaling pathway from Tox21 library - cell viability counter screen (AID 1224834). Note: nearly all actives have a fitted effect of over 30% in size. The procedure, abridged: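 ERR reporter cells were plated 6 h before compound addition, then exposed to test compounds in DMSO for 17.5 h at 37 C. Viability was read as CellTiter-Fluor fluorescence after a 30-minute incubation at 37 C.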

Assay [2] has as its target Luciferin 4-monooxygenase (Photinus pyralis) (UniProt P08659). Nature of the assay: qHTS assay to identify small molecule inhibitors of firefly luciferase (AID 1224835). Note: nearly all actives have a fitted effect of over 25% in size. Note: potency is the fitted concentration of half-maximal effect. The essentials:
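Inhibition of purified Photinus luciferase is measured by luminescence. Substrate levels (D-luciferin, ATP) sit at their KM values. Each compound is tested in a concentration series.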
(In qHTS, concentration-response curves come from the screen itself.)

The nature of assay [3]: qHTS assay to identify small molecule agonists of the constitutive androstane receptor (CAR) signaling pathway - cell viability counter screen (AID 1224836). Note: nearly all actives have a fitted effect of over 45% in size. The essentials: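 Viability read-out: CellTiter-Fluor fluorescence after 23 h compound exposure at 37 C/5% CO2 in double-stable HepG2-CYP2B6-hCAR cells, with PK11195 present at 0.75 uM final; compounds tested in 15-point titration.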

Assay [4] can be described thus: qHTS assay to identify small molecule antagonists of the constitutive androstane receptor (CAR) signaling pathway - cell viability counter screen (AID 1224837). Note: nearly all actives have a fitted effect of over 45% in size. The procedure, abridged: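 HepG2 cells stably expressing hCAR and a CYP2B6-2.2kb reporter were plated and pre-incubated 4 hr at 37 C/5% CO2, then given compounds at 15 concentrations plus 50 nM CITCO (final). After 23 hr, viability was read by CellTiter-Fluor fluorescence.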

Assay [5] addresses Nuclear receptor subfamily 1 group I member 3 (Homo sapiens) (UniProt Q14994). The experiment in a line: qHTS assay to identify small molecule antagonists of the constitutive androstane receptor (CAR) signaling pathway (AID 1224838). Note: nearly all actives have a fitted effect of over 40% in size. The essentials:
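HepG2 cells stably co-transfected with hCAR and a CYP2B6-2.2kb luciferase reporter were seeded 4 h before compound addition at 15 concentrations. Cells were stimulated with 50 nM CITCO (final) for 24 h at 37 C; luciferase luminescence was then read.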

Assay [6] has the same target. The experiment in a line: qHTS assay to identify small molecule agonists of the constitutive androstane receptor (CAR) signaling pathway (AID 1224839).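 For activation: HepG2 cells stably carrying human CAR and a CYP2B6 luciferase reporter.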 Note: nearly all actives have a fitted effect of over 15% in size. Note: potency is the fitted concentration of half-maximal effect. The essentials: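 Luminescence read-out (ONE-Glo, 30 min, room temperature) from double-stable HepG2-CYP2B6-hCAR cells exposed 24 h to 15-point compound series in presence of 0.75 uM PK11195 final.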
A short description of assay [7]: qHTS assay to identify small molecule antagonists of the estrogen related receptor signaling pathway with the pleiotropic PPARgamma coactivator (PGC) from Tox21 10K library - cell viability counter screen (AID 1224840; active = well fitted cell-killing curve with a large enough effect in the repeat runs, not every such curve was filed as active; note: nearly all actives have a fitted effect of over 40% in size). The essentials: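 PGC/ERR cells were seeded at 2,000 cells/well and left 6 hours at 37 C/5% CO2 before pin-tool addition of compounds in DMSO. After 17.5 hours at 37 C, CellTiter-Fluor was added and fluorescence read 30 minutes later.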

The nature of assay [8]: qHTS assay to identify small molecule agonists of the hypoxia (HIF-1) signaling pathway - cell viability counter screen (AID 1224844; calls by dose curve; note: nearly all actives have a fitted effect of over 50% in size). The procedure, abridged:
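HRE-bla ME-180 cells in medium with 0.5% dialyzed FBS were preincubated 5 hrs at 37C, exposed to compounds for 17 hrs, then viability was read as CellTiter-Glo luminescence after 30 min at room temperature, in the reporter wells.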

A short description of assay [9]: qHTS assay to identify small molecule agonists of H2AX (AID 1224845; active = well fitted activation curve with a large enough effect in the signal ratio in the repeat runs, not every such curve was filed as active; the % refers to the signal ratio). The procedure, abridged: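 Phospho-H2AX Ser139 measured by HTRF (ex 320 nm; em 665 and 620 nm) after 24 hr antibody incubation. Compounds, 15 concentrations, 0.76% DMSO, were applied to CHO-K1 cells for 3hr at 37C before lysis.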
Assay [10] is described as follows: qHTS assay to identify small molecule agonists of H2AX - cell viability counter screen (AID 1224847; calls by dose curve;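 note: wild-type CHO-K1 cells; top concentration of the series differs between compounds; nearly all actives have a fitted effect of over 30% in size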). The essentials: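 CHO-K1 wt, 1000 cells/well, o/n 37C; cpds 15 conc, 3 h 37C, 0.76% DMSO; CellTiter-Glo, 30 min RT, luminescence.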
Assay [11] in a line: qHTS RealTime-Glo MT Cell Viability Assay in HepG2 cells - 24 hour (AID 1224867). Note: nearly all actives have a fitted effect of over 50% in size. The procedure, abridged:
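HepG2 cells were seeded at 600 cells/well together with NanoLuc luciferase and a cell-permeant prosubstrate, preincubated 5 h at 37 C/5% CO2, then pin-dosed with compounds in DMSO. Nonlytic luminescence from viable cells was read at each time point.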

Assay [12] can be described thus: qHTS RealTime-Glo MT Cell Viability Assay in HEK293 cells - 32 hour (AID 1224868). Note: top concentration of the series differs between compounds; nearly all actives have a fitted effect of over 50% in size. The essentials:
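HEK293 cells were seeded at 600 cells/well together with NanoLuc luciferase and cell-permeant prosubstrate, preincubated 5 h at 37 C/5% CO2, then given compound in DMSO by pintool. Luminescence from viable-cell prosubstrate reduction was read repeatedly over 40 h.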

A short description of assay [13]: qHTS RealTime-Glo MT Cell Viability Assay in HepG2 cells - 40 hour (AID 1224870). Note: nearly all actives have a fitted effect of over 50% in size. The essentials:
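Real-time viability: cells seeded at 600 per well together with NanoLuc and cell-permeant prosubstrate, compounds added after 5 h incubation. Luminescence tracked at 0, 8, 16, 24, 32 and 40 h of exposure.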

The target of assay [14] is Thyrotropin receptor (Homo sapiens) (UniProt P16473). Nature of the assay: qHTS assay to identify small molecule agonists of the thyroid stimulating hormone receptor (TSHR) signaling pathway (AID 1224843; calls by dose curve; note: nearly all actives have a fitted effect of over 45% in size). The procedure, abridged: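 Screening of the Tox21 10K collection used HEK293 cells engineered with TSHR at 800 cells per well. After a 30-min room-temperature compound exposure, HTRF cAMP reagents were added and fluorescence recorded 1 h later.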
Thyrotropin receptor (Homo sapiens), sequence (P16473 whole entry, looked up): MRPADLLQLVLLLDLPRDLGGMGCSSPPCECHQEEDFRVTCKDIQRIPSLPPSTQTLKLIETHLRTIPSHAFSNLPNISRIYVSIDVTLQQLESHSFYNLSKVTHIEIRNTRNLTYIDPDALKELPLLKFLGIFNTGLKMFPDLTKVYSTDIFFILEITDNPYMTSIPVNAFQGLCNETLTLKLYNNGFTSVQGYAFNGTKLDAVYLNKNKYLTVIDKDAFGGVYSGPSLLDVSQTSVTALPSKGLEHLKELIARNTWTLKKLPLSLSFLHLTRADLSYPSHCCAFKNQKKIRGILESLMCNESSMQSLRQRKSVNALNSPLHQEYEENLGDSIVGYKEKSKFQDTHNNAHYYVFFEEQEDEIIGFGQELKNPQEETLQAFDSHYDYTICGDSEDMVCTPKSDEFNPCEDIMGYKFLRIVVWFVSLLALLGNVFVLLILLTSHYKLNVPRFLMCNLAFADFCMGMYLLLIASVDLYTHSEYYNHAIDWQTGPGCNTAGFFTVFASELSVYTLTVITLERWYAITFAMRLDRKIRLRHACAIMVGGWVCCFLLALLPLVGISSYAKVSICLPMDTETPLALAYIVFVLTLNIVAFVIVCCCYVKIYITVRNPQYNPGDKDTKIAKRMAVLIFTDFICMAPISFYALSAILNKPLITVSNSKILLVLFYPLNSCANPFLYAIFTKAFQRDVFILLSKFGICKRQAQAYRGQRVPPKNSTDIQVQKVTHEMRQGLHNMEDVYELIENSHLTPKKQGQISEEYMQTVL

Assay [15] in a line: A CellTox Green Cytotoxicity Assay to monitor cytotoxicity in HEK293 cells - 0 hour (AID 1224869). Note: nearly all actives have a fitted effect of over 50% in size. The essentials: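 HEK293 cells premixed with CellTox Green dye were seeded at 600 cells/well and left 5 h at 37 C/5% CO2 before pin transfer of 23 nL compound in DMSO. Fluorescence from dye bound to dead-cell DNA was read during 40 h treatment.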
The nature of assay [16]: qHTS assay to identify small molecule agonists of the hypoxia (HIF-1) signaling pathway (AID 1224846; active = well fitted activation curve with a large enough effect in the signal ratio in the repeat runs, not every such curve was filed as active; the % refers to the signal ratio). The procedure, abridged:
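HRE-bla ME-180 cells (beta-lactamase reporter under hypoxia response element) were plated at 2,000 cells/well in medium with 0.5% dialyzed FBS, rested 5 hrs, then given compounds in DMSO for 17 hrs at 37C, 5% CO2. Reporter induction was read with CCF4-AM FRET substrate.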

Assay [17] in a line: qHTS assay to identify small molecule agonists of the estrogen related receptor signaling pathway with the pleiotropic PPARgamma coactivator (PGC) from Tox21 10K library (AID 1224842). Note: nearly all actives have a fitted effect of over 15% in size. The essentials: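 Luminescence from One-Glo (30 min, room temperature) measured after PGC/ERR cells had 18 h at 37 C with pinned compound (23 nL in DMSO). Cells had been seeded at 2,000 per well and pre-incubated 6 h.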

Assay [18] can be described thus: qHTS assay to identify small molecule antagonists of the estrogen related receptor (ERR) signaling pathway from Tox21 library (AID 1224848). Note: nearly all actives have a fitted effect of over 50% in size. Note: potency is the fitted concentration of half-maximal effect. The essentials:
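Antagonist-mode screen of the Tox21 10K library in an NTP-provided ERR reporter cell line; 18 h compound exposure at 37 C, luminescence measured with ONE-Glo.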

Assay [19] is described as follows: qHTS assay to identify small molecule agonists of the estrogen related receptor (ERR) signaling pathway from Tox21 library (AID 1224849; calls by dose curve; note: nearly all actives have a fitted effect of over 15% in size). The following applies: ERR reporter cell line, ONE-Glo luciferase, 18 h; at 92.4 µM (top of the series) unless noted. The essentials:
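ERR reporter cell line (NTP) seeded, rested 6 h at 37 C/5% CO2, then pinned with Tox21 compounds in DMSO. After 18 h at 37 C, ONE-Glo luciferase luminescence was read following 30 min at room temperature.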

The nature of assay [20]: qHTS assay to identify small molecule antagonists of the estrogen related receptor signaling pathway with the pleiotropic PPARgamma coactivator (PGC) from Tox21 10K library (AID 1224841; call rule not given here). The procedure, abridged:
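PGC/ERR reporter cells were seeded at 2,000 cells/well and held 6 hours at 37 C/5% CO2 before pin-tool addition of compounds in DMSO. After 18 hours at 37 C, One-Glo was added and luminescence read after 30 minutes at room temperature.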

A number with no mark means an inactive call. Inconclusive results are not listed. Activity calls are given as the source filed them. Unless noted, calls come from the whole dose curve; as a rule, active = well fitted curve in the direction sought with a large enough effect in the repeat runs; inconclusive = weak or mixed curves; inactive = no such curve, though single readings can be large; an effect the other way counts as inactive or inconclusive.
% is set by controls: 0 for no effect and ±100 for the full control effect.

Luciferin 4-monooxygenase (Photinus pyralis), sequence (P08659 whole entry, looked up): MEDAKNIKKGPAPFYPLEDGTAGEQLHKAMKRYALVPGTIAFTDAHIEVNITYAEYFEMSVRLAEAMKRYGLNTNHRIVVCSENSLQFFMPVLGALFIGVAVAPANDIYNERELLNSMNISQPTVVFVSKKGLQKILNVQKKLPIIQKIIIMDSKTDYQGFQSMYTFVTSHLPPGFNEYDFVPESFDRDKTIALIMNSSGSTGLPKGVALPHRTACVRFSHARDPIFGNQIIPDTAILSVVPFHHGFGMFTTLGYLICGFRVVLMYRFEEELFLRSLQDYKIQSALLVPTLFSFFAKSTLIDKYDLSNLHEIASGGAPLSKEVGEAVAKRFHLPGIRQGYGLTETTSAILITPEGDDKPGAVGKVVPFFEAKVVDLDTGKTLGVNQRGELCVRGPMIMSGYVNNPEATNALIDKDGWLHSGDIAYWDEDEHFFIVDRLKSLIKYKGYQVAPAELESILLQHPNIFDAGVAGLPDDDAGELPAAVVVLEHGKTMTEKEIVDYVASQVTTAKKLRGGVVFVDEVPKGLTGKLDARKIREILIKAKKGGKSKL
Nuclear receptor subfamily 1 group I member 3 (Homo sapiens), sequence (Q14994 whole entry, looked up): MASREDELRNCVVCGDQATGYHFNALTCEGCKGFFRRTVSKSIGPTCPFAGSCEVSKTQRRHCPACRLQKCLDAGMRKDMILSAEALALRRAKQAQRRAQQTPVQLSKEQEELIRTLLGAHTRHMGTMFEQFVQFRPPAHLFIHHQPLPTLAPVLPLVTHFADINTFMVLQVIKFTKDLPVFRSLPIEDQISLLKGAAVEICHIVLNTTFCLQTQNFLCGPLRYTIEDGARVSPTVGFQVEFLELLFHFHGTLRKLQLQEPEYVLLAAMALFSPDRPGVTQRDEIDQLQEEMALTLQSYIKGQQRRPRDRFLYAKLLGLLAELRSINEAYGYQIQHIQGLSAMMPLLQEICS

For the molecule `C[N+](C)(C)CCOC(N)=O`, the Potency result in assay [1], in assay [2], in assay [3], in assay [4], in [5] and in assay [6] was “inactive” each time. Moreover, the Potency entry in assay [7], in assay [8], in assay [9], in assay [10], in assay [11] and in assay [12] was “inactive” in each case. In addition, the Potency result in [13] is “inactive”.
For `CCCCN(CCCC)CCCOC(=O)c1ccc(N)cc1`, the Potency result in assay [1], in [2], in assay [3], in assay [4], in assay [5] and in [7] was “inactive” in each case. For the same molecule, the Potency entry in assay [14], in [8], in assay [9], in [10], in assay [11] and in assay [12] was “inactive” throughout. Also, the Potency entry in assay [15] and in assay [13] was “inactive” in each case. In [6], the Potency is 26.6 µM (active).
For `CC(CCc1ccc2c(c1)OCO2)NN` (stereo unspecified), the Potency entry in assay [1], in assay [2], in assay [3], in assay [4], in assay [5] and in assay [6] was “inactive” in each case. In addition, the Potency entry in assay [7], in [14], in assay [9], in [10], in assay [11] and in [12] was “inactive” in each case. Further, the Potency entry in [13] was “inactive”. The molecule was called inactive in assay [16].
Take `CCCCC(CC)C(=O)OCCOCCOCCOCCOC(=O)C(CC)CCCC` (stereo unspecified): the Potency result in assay [1], in assay [2], in [3], in assay [4], in assay [5] and in assay [6] was “inactive” each time. The Potency result in assay [7], in [17], in assay [8], in assay [9], in [10] and in [11] was “inactive” each time. Moreover, the Potency entry in [13] is “inactive”. Besides, in assay [16], the result was inactive. Also, the Potency in [18] is 30.6 µM (active). The activity change, positive = activation in [19] is -33%.
In the case of `CCCOCCOCCO`, the Potency entry in [1], in assay [2], in [3], in assay [4], in assay [5] and in assay [6] was “inactive” in each case. Also, the Potency result in [7], in [14], in [8], in assay [9], in assay [11] and in assay [12] was “inactive” in each case. Besides, the Potency result in assay [15] and in assay [13] was “inactive” in each case. Further, in assay [16], the molecule was called inactive.
`Cc1cc(C(=C2C=CC(=Nc3ccc(S(=O)(=O)O)cc3S(=O)(=O)O)C=C2)c2ccc(Nc3ccc(S(=O)(=O)O)cc3)cc2)ccc1N`: the Potency result in assay [1], in assay [3], in [4], in [5], in assay [6] and in [7] was “inactive” each time. In addition, the Potency result in [8], in assay [10], in assay [11], in assay [12], in assay [15] and in assay [13] was “inactive” each time. Besides, in [2], the Potency is 23.2 µM (active). The outcome in [16] was inactive.
As to `CNC(=O)N(c1ccccc1)c1ccccc1`, the Potency entry in assay [1], in assay [2], in assay [3], in assay [4], in assay [5] and in assay [6] was “inactive” in each case. Moreover, the Potency result in assay [20], in assay [17], in assay [14], in assay [8], in [9] and in assay [10] was “inactive” in each case. Besides, the Potency result in [18], in [11], in [12], in [15] and in assay [13] was “inactive” throughout. The result in [16] was inactive. The activity change, positive = activation in [19] is -5.23%.
Turning to `CN1CCCN=C1/C=C/c1cccs1`, the Potency result in assay [1], in assay [2], in assay [3], in assay [4], in assay [5] and in assay [6] was “inactive” throughout. The Potency entry in assay [7], in [14], in [8], in assay [9], in assay [10] and in assay [11] was “inactive” throughout. Moreover, the Potency entry in assay [12], in [15] and in [13] was “inactive” each time.
